The source of these data is PubChem BioAssay (EPA / NIEHS).

“And” between values parts separate entries of the source, which are not always exact repeats. Equal values may be shown once. Inconclusive results are not listed. The source made the active and inactive calls. Rule for the calls: active = hit-call score of the fitted dose curve at least 0.9, where 1 is the maximum; inconclusive = response in the unintended direction; inactive = score below 0.9.

Estrogen receptor beta (Homo sapiens), sequence (Q92731 whole entry, looked up, the tested form may be a part): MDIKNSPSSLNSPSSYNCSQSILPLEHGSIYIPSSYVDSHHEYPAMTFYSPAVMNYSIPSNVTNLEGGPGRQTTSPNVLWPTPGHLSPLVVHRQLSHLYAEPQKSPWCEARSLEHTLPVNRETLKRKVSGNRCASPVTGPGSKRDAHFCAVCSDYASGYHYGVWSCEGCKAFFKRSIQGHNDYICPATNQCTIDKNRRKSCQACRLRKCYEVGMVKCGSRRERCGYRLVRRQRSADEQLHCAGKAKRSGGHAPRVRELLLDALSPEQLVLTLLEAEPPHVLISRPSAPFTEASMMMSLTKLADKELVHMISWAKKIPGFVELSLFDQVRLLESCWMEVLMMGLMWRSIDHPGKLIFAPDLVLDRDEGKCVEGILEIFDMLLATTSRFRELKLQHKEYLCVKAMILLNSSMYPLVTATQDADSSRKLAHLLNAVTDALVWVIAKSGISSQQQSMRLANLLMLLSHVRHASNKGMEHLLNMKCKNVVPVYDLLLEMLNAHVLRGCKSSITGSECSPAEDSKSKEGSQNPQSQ
GAL4 Transcription Factor (Internal Marker), GAL4 (gene 855828), sequence (P04386 whole entry, looked up, the tested form may be a part): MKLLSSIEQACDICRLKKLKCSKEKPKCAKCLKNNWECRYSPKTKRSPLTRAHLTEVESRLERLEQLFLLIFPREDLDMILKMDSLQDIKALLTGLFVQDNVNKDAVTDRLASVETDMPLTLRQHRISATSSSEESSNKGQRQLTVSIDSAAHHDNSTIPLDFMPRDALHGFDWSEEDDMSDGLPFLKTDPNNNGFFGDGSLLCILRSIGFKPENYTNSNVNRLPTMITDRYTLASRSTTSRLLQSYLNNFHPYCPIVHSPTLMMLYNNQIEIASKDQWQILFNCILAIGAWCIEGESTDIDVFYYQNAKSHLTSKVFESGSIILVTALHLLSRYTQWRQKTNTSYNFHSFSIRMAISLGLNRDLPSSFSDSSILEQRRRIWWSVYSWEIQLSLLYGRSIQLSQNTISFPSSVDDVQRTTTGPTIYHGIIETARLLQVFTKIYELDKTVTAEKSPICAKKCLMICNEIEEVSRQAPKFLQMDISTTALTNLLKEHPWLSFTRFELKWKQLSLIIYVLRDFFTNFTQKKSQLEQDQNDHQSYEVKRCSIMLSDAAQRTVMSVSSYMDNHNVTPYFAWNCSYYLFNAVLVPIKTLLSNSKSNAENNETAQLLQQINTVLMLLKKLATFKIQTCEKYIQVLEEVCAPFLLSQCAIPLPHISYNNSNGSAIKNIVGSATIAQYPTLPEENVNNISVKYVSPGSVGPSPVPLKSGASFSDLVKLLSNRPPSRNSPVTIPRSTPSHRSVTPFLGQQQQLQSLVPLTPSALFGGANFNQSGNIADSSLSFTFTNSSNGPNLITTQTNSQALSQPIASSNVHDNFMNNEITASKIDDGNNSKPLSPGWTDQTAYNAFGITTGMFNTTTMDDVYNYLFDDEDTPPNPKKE

In one assay the test system is turtle Estrogen Receptor (ESR1), gene 101933533. Nature of the assay: ATG_trERa_XSP1: Attagene TRANS-FACTORIAL Multi-Species (XSP1) HepG2 Assay for turtle Estrogen Receptor (ESR1) (AID 2283781). An outline of the steps: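 Cell-based chimeric NR-Gal4 transactivation; HepG2; 24 h dosing; mRNA reporter detected by RT-PCR and capillary electrophoresis fluorescence.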
A word on the AC50: it is the concentration giving half of the maximal activity seen. On to `C[C@]12CCC(=O)C=C1CC[C@@H]1[C@@H]2CC[C@]2(C)C(=O)CC[C@@H]12`, for which the AC50 is 4.61 nM (active) and 4.8 nM (active). For the molecule `CC(C)(c1ccccc1)c1ccc(O)cc1`, the AC50 is 412 nM (active). For `C[C@]12CCC(=O)C=C1CC[C@@H]1[C@@H]2CC[C@@]2(C)[C@H]1CC[C@]2(C)O`, the AC50 was 1.76 nM (active).

For the molecule `ClC(Cl)=C(c1ccc(Cl)cc1)c1ccc(Cl)cc1`, the AC50 is 5500 nM (active). As for `Clc1ccc(C(c2ccccc2Cl)C(Cl)(Cl)Cl)cc1` (configuration not stated), the AC50 is 713 nM (active).

On to `Oc1ccc(C(c2ccc(O)cc2)(C(F)(F)F)C(F)(F)F)cc1`, for which the AC50 was 109 nM (active) and 71.2 nM (active).

Test system in another assay: not listed separately
Nature of the assay: ACEA_ER_AUC_viability: ACEA Biosciences xCELLigence Real-Time Cell Analysis on Estrogen Receptor Agonism for Viability (AID 2283782).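 Note: hit means loss of impedance signal meaning reduced cell growth or viability.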 An outline of the steps:
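Continuous-exposure impedance cell analysis uses T-47D cells in charcoal-stripped serum, eight 1:4 dilutions topping at 100 uM final, biological duplicate. Area under the growth curve at 80 h is fitted against DMSO baseline.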
With `N#Cc1ccc(N(CC(N)=O)CC(F)(F)F)cc1C(F)(F)F`, the call was inactive. Same read-out and setting: the value for `Cc1ccccc1[N+](=O)[O-]` was “inactive”. Consider `CC(C)(c1ccccc1)c1ccc(O)cc1`, for which the AC50 is 50 µM (active) and 24.3 µM (active) and 88.6 µM (active).

For `O=C(O)C(F)(F)C(F)(F)C(F)(F)C(F)(F)C(F)(F)C(F)(F)C(F)(F)C(F)(F)C(F)(F)F`, the AC50 was 78.6 µM (active) and 125 µM (active). On to `Cc1ccc(O)c(C)c1`, for which the molecule was classed as inactive. The same measure, in the same setting: the value for `Nc1ccc(-c2ccc(N)cc2)cc1` was “inactive”.

With `ClC1=C(Cl)[C@]2(Cl)[C@@H]3[C@@H](Cl)[C@H]4O[C@H]4[C@@H]3C1(Cl)C2(Cl)Cl`, the AC50 is 73 µM (active). Turning to `CN(C)c1nc(=O)n(C2CCCCC2)c(=O)n1C`, the molecule was called inactive. Take `ClC(Cl)=C(c1ccc(Cl)cc1)c1ccc(Cl)cc1`: the AC50 was 80.6 µM (active) and 29.5 µM (active) and 74.7 µM (active).

With `O=S(=O)(O)C(F)(F)C(F)(F)C(F)(F)C(F)(F)F`, the outcome was inactive.

Regarding `Cc1cc2c3c(c1)C(c1ccccc1)=N[C@@H](NC(=O)c1ccncc1)C(=O)N3CC2`, the result was inactive. With `Clc1ccc(Cl)cc1`, the call was inactive. `O=S(=O)(O)C(F)(F)C(F)(F)C(F)(F)C(F)(F)C(F)(F)C(F)(F)F`: the outcome was inactive.

Take `CCOP(=S)(OCC)SCSC(C)(C)C`: the AC50 is 92.7 µM (active). `CC(c1ccc(O)cc1)(c1ccc(O)cc1)c1ccc(O)cc1`: the AC50 is 88.3 µM (active). Consider `O=C(O)C(F)(F)C(F)(F)C(F)(F)C(F)(F)C(F)(F)F`, for which the result was inactive. In the case of `O=C(NC(=O)c1cc(F)c(F)cc1Cl)Nc1cc(F)ccc1N1CCC(C(=O)O)CC1`, the molecule was called inactive. For `Clc1ccc(C(c2ccccc2Cl)C(Cl)(Cl)Cl)cc1` (configuration not stated), the AC50 is 42.8 µM (active) and 53.5 µM (active) and 50.9 µM (active). As for `COc1ccc(O)c(C(C)(C)C)c1`, the AC50 is 64.6 µM (active).

Regarding `Cc1cccc(C)c1N`, the outcome was inactive. Take `OCC(O)CO`: the molecule was called inactive. As for `Oc1ccc(C(c2ccc(O)cc2)(C(F)(F)F)C(F)(F)F)cc1`, the AC50 was 83.7 µM (active) and 72 µM (active) and 73.8 µM (active). On to `Sc1ccccc1`, for which the call was inactive.

Consider `CCCCCCCCCc1ccc(O)cc1`, for which the AC50 is 21.8 µM (active) and 25.4 µM (active) and 28.8 µM (active). With `CCC(C)(c1ccc(O)cc1)c1ccc(O)cc1`, the AC50 was 87.5 µM (active) [middle of 4 runs].

A further assay has as its target Estrogen receptor beta (Homo sapiens) (UniProt Q92731). Nature of the assay: ATG_hERb_XSP1: Attagene TRANS-FACTORIAL Multi-Species (XSP1) HepG2 Assay for human Estrogen Receptor (ESR2) (AID 2283788). An outline of the steps: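 Multiplexed trans-activation in transfected HepG2: ERβ-Gal4 reporter transcripts after 24 h treatment, detected by RT-PCR plus capillary electrophoresis.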
`C[C@]12CCC(=O)C=C1CC[C@@H]1[C@@H]2CC[C@]2(C)C(=O)CC[C@@H]12`: the AC50 was 16.4 nM (active) and 8 nM (active). Take `CC(C)(c1ccccc1)c1ccc(O)cc1`: the AC50 is 227 nM (active).

Consider `Clc1ccc(C(c2ccccc2Cl)C(Cl)(Cl)Cl)cc1` (configuration not stated), for which the call was inactive.

A further assay concerns the target GAL4 Transcription Factor (Internal Marker), GAL4 (gene 855828) (UniProt P04386). Nature of the assay: ATG_GAL4_XSP1: Attagene TRANS-FACTORIAL Multi-Species (XSP1) HepG2 Assay for GAL4 Transcription Factor (Internal Marker) (AID 2283789). An outline of the steps: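 This background-control endpoint measures GAL4-driven reporter mRNA via RT-PCR and capillary electrophoresis of labelled fragments. Transiently transfected HepG2 cells were treated 24 h, with 3 nM 6-alpha-fluorotestosterone included, and gain-of-signal was fitted against DMSO.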
Take `C[C@]12CCC(=O)C=C1CC[C@@H]1[C@@H]2CC[C@]2(C)C(=O)CC[C@@H]12`: the call was inactive. Same read-out and setting: the value for `CC(C)(c1ccccc1)c1ccc(O)cc1` was “inactive”; that for `Clc1ccc(C(c2ccccc2Cl)C(Cl)(Cl)Cl)cc1` (configuration not stated) was “inactive”. In the case of `Oc1ccc(C(c2ccc(O)cc2)(C(F)(F)F)C(F)(F)F)cc1`, the molecule was classed as inactive.

Test system in the next assay: not listed separately
Nature of the assay: ATG_M_06_XSP1: Attagene TRANS-FACTORIAL Multi-Species (XSP1) HepG2 Assay for M06 Transcription Factor (Internal Marker) (AID 2283790). The protocol: ATG_XSP1_multi-species_TRANS is a cell-based, multiplexed assay created by modifying the existing Attagene TRANS-FACTORIAL system to include a panel of nuclear receptors from some or all the following species: human (Homo sapiens), mouse (Mus musculus), frog (Xenopus laevis), zebrafish (Danio rerio), chicken (Gallus gallus), and turtle (Chrysemys picta). The ECOTOX-FACTORIAL format uses HepG2, a human liver cell line, with measurements taken at 24 hours after chemical dosing in a 24-well plate. Xsp1 included 3 nM 6-alpha-fluorotestosterone to partially stimulate the androgen receptor.ATG_M_06_XSP1 is one of 29 assay components measured or calculated from the ATG_XSP1_multi-species_TRANS assay. It is designed to make measurements of mRNA induction, a form of inducible reporter, as detected with fluorescence intensity signals by Reverse transcription polymerase chain reaction (RT-PCR) and Capillary electrophoresis technology.This assay endpoint, ATG_M_06_XSP1, was analyzed in the positive analysis fitting direction relative to DMSO as the negative control and baseline of activity. Using a type of inducible reporter, measures of mRNA for gain-of-signal activity can be used to understand the background control at the transcription factor-level as they relate to the gene. Furthermore, this assay endpoint can be referred to as a secondary readout, because this assay has produced multiple assay endpoints where this one serves a background control function. To generalize the intended target to other relatable targets, this assay endpoint is annotated to the background measurement intended target family, where the subfamily is internal marker.
Human liver HepG2 cells are transiently transfected with multiple reporter transcription units (MRTUs) in 6-well plates using FuGene 6 reagent (Roche; 3 ml FuGene/1 mg DNA). The MRTU constructs are regulated by a cis-regulating element (promoter). […] A major difference between the CIS and TRANS system is that in CIS activities of endogenous TFs are measured, whereas the TRANS assay evaluates changes in activities of exogenous, chimeric NR-Gal4 proteins. […] At the end of 24 hour incubation, total RNA was isolated using TriZol reagent (Invitrogen). The isolated RNA is then reverse-transcribed using oligo(dT) primer and Mo-MLV reverse transcriptase (Invitrogen) with DNAse I (Ambion) treatment for 30 min. […] The fragments were purified using Qiaquick PCR columns (Qiagen), analyzed on an ABI 3130xL genetic analyzer (Applied Biosystems) with peak positions identified by using a set of X-rhodamine (ROX)-labeled MapMarker1000 molecular weight standards (BioVentures). […]
Turning to `C[C@]12CCC(=O)C=C1CC[C@@H]1[C@@H]2CC[C@]2(C)C(=O)CC[C@@H]12`, the molecule was called inactive. With `C[C@]12CCC(=O)C=C1CC[C@@H]1[C@@H]2CC[C@@]2(C)[C@H]1CC[C@]2(C)O`, the outcome was inactive.

`Oc1ccc(C(c2ccc(O)cc2)(C(F)(F)F)C(F)(F)F)cc1`: the molecule was classed as inactive.

Test system in a further assay: not listed separately
Kind of assay: ATG_M_61_XSP1: Attagene TRANS-FACTORIAL Multi-Species (XSP1) HepG2 Assay for M61 Transcription Factor (Internal Marker) (AID 2283797). An outline of the steps:
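Background-control readout: reporter transcripts measured by RT-PCR and capillary electrophoresis 24 h after dosing transiently transfected HepG2 multi-reporter cells, with 3 nM 6-alpha-fluorotestosterone present. Fitted in the positive direction relative to DMSO.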
Consider `C[C@]12CCC(=O)C=C1CC[C@@H]1[C@@H]2CC[C@]2(C)C(=O)CC[C@@H]12`, for which the molecule was called inactive. Regarding `C[C@]12CCC(=O)C=C1CC[C@@H]1[C@@H]2CC[C@@]2(C)[C@H]1CC[C@]2(C)O`, the outcome was inactive.

Take `Oc1ccc(C(c2ccc(O)cc2)(C(F)(F)F)C(F)(F)F)cc1`: the call was inactive.

Test system in another assay: not listed separately
Nature of the assay: ATG_M_19_XSP1: Attagene TRANS-FACTORIAL Multi-Species (XSP1) HepG2 Assay for M19 Transcription Factor (Internal Marker) (AID 2283798). An outline of the steps:
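Readout is reporter mRNA induction quantified via RT-PCR, 6-FAM labeling, HpaI digestion and capillary electrophoresis, fitted in the positive direction versus DMSO baseline. Transfected HepG2 cells exposed 24 h, medium including 3 nM 6-alpha-fluorotestosterone.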
For the molecule `CC(C)(c1ccccc1)c1ccc(O)cc1`, the molecule was called inactive. Same read-out and setting: the value for `ClC(Cl)=C(c1ccc(Cl)cc1)c1ccc(Cl)cc1` was “inactive”. On to `Clc1ccc(C(c2ccccc2Cl)C(Cl)(Cl)Cl)cc1` (configuration not stated), for which the outcome was inactive.

Test system in another assay: not listed separately
Kind of assay: ATG_M_32_XSP1: Attagene TRANS-FACTORIAL Multi-Species (XSP1) HepG2 Assay for M32 Transcription Factor (Internal Marker) (AID 2283799). An outline of the steps: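 Reporter transcripts from the M32 internal-control unit measured by RT-PCR, FAM labelling, HpaI digestion and capillary electrophoresis after 24 h compound exposure of transfected HepG2, 3 nM 6-alpha-fluorotestosterone included; DMSO baseline, positive-direction fit.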
As for `C[C@]12CCC(=O)C=C1CC[C@@H]1[C@@H]2CC[C@]2(C)C(=O)CC[C@@H]12`, the result was inactive.

In the case of `CC(C)(c1ccccc1)c1ccc(O)cc1`, the result was inactive. For `ClC(Cl)=C(c1ccc(Cl)cc1)c1ccc(Cl)cc1`, the outcome was inactive. With `Clc1ccc(C(c2ccccc2Cl)C(Cl)(Cl)Cl)cc1` (configuration not stated), the result was inactive. Turning to `Oc1ccc(C(c2ccc(O)cc2)(C(F)(F)F)C(F)(F)F)cc1`, the molecule was called inactive.
